In PubChem BioAssay AID1347431 (National Center for Advancing Translational Sciences (NCATS), 2020):
Out of some 1,200 compounds screened, fewer than 10 were called active. Calls come from the whole dose curve; as a rule, active = well fitted curve in the direction sought with a large enough effect; inconclusive = small, poorly fitted or top-dose-only effect, or another doubt; inactive = no such curve, though single readings can be large or run the other way. The list is a sample of the results.

Assay: Confirmatory qHTS assay for inhibitors of Activation Induced Cytidine Deaminase (AID): UDG signals; note: 0% is about no effect
Conditions: UDG coupled enzyme activity counter-screen; series mostly up to 115 µM; activity change, negative = inhibition: at the top concentration
From the text: Assay Provider (PI) Patricia Gearhart Ph.D.
National Institute on Aging
National Institute of Health (NIH), Bethesda, MD
Assay Provider (PI) Rahul Kohli Ph.D.
Perelman School of Medicine
University of Pennsylvania, Philadelphia, PA
Activation-Induced Deaminase (AID) is a cytosine deaminase which converts cytosine into uracil within stretches of ssDNA. The presence of uracil in DNA initiates a cascade of mutagenic DNA repair to introduce point mutations and DNA double strand breaks. Specific targeting of AID to the immunoglobulin heavy chain loci (Igh) promotes mutagenesis in the antibody variable region for somatic hypermutation (SHM) or switch regions leading to class switch recombination (CSR). However, AID also plays a role in accumulating unnecessary mutations across the genome. Mis-targeting of AID results in the initiation of tumor development and leads to greater drug resistance among cancer cells when continually expressed. To identify an AID inhibitor, a small molecule library will be screened in collaboration with NCATS core facility at NIH. To confirm biological function, inhibitors will be examined in an in vitro murine B-cell activation assay and subsequent secondary validation screens. Top molecules will be further screened to identify inhibitory efficacy against a wild type primary splenocytes assay. Using these approaches, we hope to identify a small molecule with great efficacy and low toxicity for use as a molecular probe to further characterize AID's intricacies, or even as a therapeutic.
A FRET based analysis of cytosine deamination, was developed to identify potential inhibitors of AID catalytic activity. This screen has two signal output, Read 1 evaluates the AID inhibition response. The second readout (Read 2) evaluates UDG response and is uses as a counterscreen to exclude false positive inhibitors. Inhibition in AID and inactivity in the UDG signal is the desired outcome for this assay.
SEQUENCE No. (e.g., 1, 2, 3, etc.); […] (e.g., Cells, Incubation, Reagent, etc.); VALUE; DESCRIPTION
1a; Reagent; 3 uL; [4/3x] 1 uM AID/2.67 U/mL UDG
1b; Reagent; 3 uL; 2 U/mL UDG
1c; Reagent; 3 uL; 1 uM AID
2a; Compound; 46 nL; Follow-up plates (0.64 uM - 10 mM)
2b; Control; 46 nL; ATA ([…] - 10 mM)
3; Time; 10 min; incubation at room temperature
5; Time; 4 hr; incubation at room temperature
6; Reagent; 4 uL; [2x] 250 mM NaOH
7; Time; 15 sec; centrifuge at 1000 rpm
8; Time; 30 min; incubation at room temperature
9a; Detection; fluorescence (Read 1: AID); EnVision (PerkinElmer) plate reader, 540 excitation and 590 emission filters
9b; Detection; fluorescence (Read 2: UDG); EnVision (PerkinElmer) plate reader, 560 excitation and 665 emission filters
NOTES (numbers refer to sequence above)
1a; Reagents were dispensed in a medium-binding black solid-bottom Greiner plates (789176F) using a BioRptr liquid dispenser. Dispense 3 uL of [4/3x] 1 uM AID (provided by Kohli lab) and [4/3x] 2 U/mL UDG (NEB M0280L) into columns 1, 2, 5 to 48.
1b; Dispense 3 uL of [4/3x] 2 U/mL UDG into column 3.
1c; Dispense 3 uL of [4/3x] 1 uM AID into column 4.
2a; Compound (7-points [uM]: 0.64; 3.2; 16; 80; 400; 2,000; 10,000; […]) double pin-transferred (Dip Factor = 2) using the Kalypsys (Wako USA) pintool equipped with a 1536 pinhead for a final concentration range of 7.32 nM - 114 uM.
2b; 10 mM Aurintricarboxylic Acid (Sigma A1895) (ATA, 8-point, n = 2, 1:2.5 dilution in column 2) double pin-transferred (Dip Factor = 2) using the Kalypsys (Wako USA) pintool equipped with a 1536 pinhead for a [final] range of 186 nM - 114 uM.
3; Room temperature incubation.
4; Dispense 1 uL of substrate mixture from the Kohli lab [4x] […] DJC20 and [4x] 250 nM DJC23 into columns 1 to 48 .
5; Room temperature incubation.
6; Dispense 4 uL of substrate mixture [2x] 250 mM NaOH into columns 1 to 48.
7; Centrifugation step to remove bubbles.
8; Room temperature incubation
9a; Fluorescence signal (column label AID) was read using the EnVision plate reader. […]

SMILES	activity change, negative = inhibition
CCCCn1c(-c2ccc(C)cc2)c(C)n2c3c(=O)n(C)c(=O)n(C)c3nc12	-8.55% (inactive)
COc1ccccc1CC(=O)Nc1ccc2nc(Nc3cccc(C(F)(F)F)c3)cc(C)c2c1	-7.35% (inactive)
CC1CCCCN1CCNC(=O)c1ccc(Cn2c(SCc3ccccc3)nc3cccnc32)cc1 (centres undefined)	-1.41% (inactive)
CC(C)CCN(Cc1ccco1)C(=O)c1cc2c(s1)-c1ccccc1OC2	-3.35% (inactive)
CCC(C)c1ccc(OCC(=O)Nc2cccc(-c3nc4ncccc4o3)c2)cc1 (centres undefined)	-3.86% (inactive)
CCc1ccc(NC(=O)c2cc(C(C)=O)n3ccccc23)cc1	-4.94% (inactive)
CCc1ccc2oc(C(=O)NCC(c3ccc(Cl)cc3)N3CCOCC3)c(C)c2c1 (centres undefined)	-10.8% (inactive)
COc1ccc(N(C)C(=O)c2cc3c(s2)-c2ccccc2OC3)cc1	-11.3% (inactive)
COc1ccc(C2CC(=O)N3CN(C4CCCCC4)CSC3=C2C#N)c(OC)c1 (centres undefined)	-11.5% (inactive)
CCn1cc2nc(SCc3cccc(C(F)(F)F)c3)n(Cc3ccc(C)cc3)c(=O)c2n1	-5.91% (inactive)
Cc1ccc(-n2ncc(C(=O)N3CCN(Cc4ccccc4)CC3)c2C2CCN(C(=O)OC(C)(C)C)CC2)c(C)c1	-9.77% (inactive)
CCn1cc(S(=O)(=O)c2ccc(Cl)cc2)c(=O)c2cc(F)c(N3CCOCC3)cc21	8.08% (inactive)
Cc1ccc(-n2c(=O)c3oc4ccccc4c3n(Cc3cccc(F)c3)c2=O)cc1C	1.83% (inactive)
O=C(c1cccn1-c1nnc(N2CCCCC2)s1)N1CCN(c2ccc(Cl)cc2)CC1	-13.6% (inactive)
Cc1ccc(Cl)cc1N1CCN(C(=O)c2ccc3c(c2)N(Cc2ccccc2)CCS3)CC1	10.8% (inactive)
COc1ccc(-c2coc3c2c(C)cc2oc(=O)c(CC(=O)O)c(C)c23)cc1	-15.3% (inactive)
CCCc1cc(=O)n2[nH]c(NC(=O)c3ccc(C(C)(C)C)cc3)nc2n1	14.5% (inactive)
Cc1ccccc1C(=O)Nc1ccc(C(=O)OCc2cc(=O)n3c4c(sc3n2)CCCC4)cc1	-1.88% (inactive)
Cc1ccc2c(C)c(C(=O)NCC(c3ccc(Cl)cc3)N3CCOCC3)oc2c1 (centres undefined)	-1.8% (inactive)
CCOC(=O)c1c(C)oc2nc(C)nc(N3CCN(c4ccccc4F)CC3)c12	-3.63% (inactive)

SMILES	activity change, negative = inhibition
CCN(CC)C(=O)c1ccc2c(c1)N(Cc1c(F)cccc1Cl)C(=O)c1ccccc1S2	0.172% (inactive)
COc1ccc(-c2nn3c(-c4ccccc4C)nnc3c3ccccc23)cc1	-9.22% (inactive)
COc1ccc(CCNC(=O)CSc2cn(CCNC(=O)c3cccc(C(F)(F)F)c3)c3ccccc23)cc1OC	-4.31% (inactive)
CCOCCCn1c(=N)c(C(=O)NC(C)c2ccccc2)cc2c(=O)n3cccc(C)c3nc21 (centres undefined)	-12.7% (inactive)
COc1ccc(CNc2oc(-c3ccc(COc4ccccc4C)o3)nc2C#N)cc1	-3.1% (inactive)
Cc1ccc(Cl)cc1N(C)C(=O)c1sc2nc3n(c(=O)c2c1C)CCCC3	-5.4% (inactive)
COc1cc2c(=O)c(S(=O)(=O)c3ccc(C)cc3)cn(Cc3cccc(C)c3)c2cc1OC	-3.74% (inactive)
O=C(Nc1cc(-c2ccccc2)sc1C(=O)O)c1cccc(F)c1	-3.22% (inactive)
C=Cc1ccc(CN2C(=O)N(c3ccc(C)c(C)c3)S(=O)(=O)c3ccccc32)cc1	-4.6% (inactive)
O=S(=O)(NCCc1nnc2ccc(SCc3ccc(Cl)cc3Cl)nn12)c1ccccc1	-1.19% (inactive)
COc1ccc(-c2cc3ncc(C(=O)c4cc([N+](=O)[O-])ccc4O)cn3n2)cc1	4.06% (inactive)
Cc1c(C(=O)N(C)c2ccccc2)sc2nc(-c3ccc(F)cc3)cn12	-7.95% (inactive)
CCOc1ccc2nc(Cl)c(C3CC(c4ccc(C)cc4)=NN3C(=O)CCC(=O)O)cc2c1 (centres undefined)	4.17% (inactive)
COc1ccccc1-c1nn(CCC(=O)Nc2ccc(C)cc2)c2nc(C)cc(C)c12	-6.55% (inactive)
Cc1ccc(C)c(N2CCN(C(=O)c3cnn(C(C)(C)C)c3C3CCN(C(=O)OC(C)(C)C)CC3)CC2)c1	-6.07% (inactive)
COc1cc2c(cc1OC)C(COc1ccc(F)cc1)N(C(=O)c1cccc(F)c1)CC2 (centres undefined)	-11.3% (inactive)
COc1ccc(OC)c(NC(=O)Cn2c(=O)cc(-c3ccccc3)c3c(C)nn(C)c32)c1	7.45% (inactive)
Cc1nc2c(C(=O)NCc3ccccc3)c[nH]n2c(=O)c1Cc1ccccc1Cl	4.49% (inactive)
CCCCCSc1nnc2c(n1)OC(CC)Nc1ccc(Br)cc1-2 (centres undefined)	6.46% (inactive)
CCCCN(CCCC)C(=O)c1cc2c(=O)n3cccc(C)c3nc2s1	-1.48% (inactive)

SMILES	activity change, negative = inhibition
CCOc1ccc(C(=O)/C=C/c2cn(CC(O)CN3CCCCCC3)c3ccccc23)cc1 (centres undefined)	-4.79% (inactive)
CCCc1nc2ccccc2n2c(-c3ccccc3)c3c(=O)n(C)c(=O)n(C)c3c12	-2.27% (inactive)
CCCN1CCN(CCCNC(=O)c2cc3c(Cl)nc4ccccc4c3s2)CC1	12.3% (inactive)
COc1ccc(CSc2nc3ccncc3n2Cc2nc(-c3ccc(OC)c(OC)c3)oc2C)cc1	3.79% (inactive)
COc1ccc(Cn2cc(C(=O)c3ccc(C)c(C)c3)c(=O)c3ccccc32)cc1	-4.47% (inactive)
Cc1ccccc1NC(=O)c1c(NC(=O)C(F)(F)F)sc2c1CCCCC2	6.21% (inactive)
O=S1(=O)c2ccccc2N(Cc2ccc(Cl)cc2)c2ccccc21	3.98% (inactive)
Cc1cccc(Cn2c(SCc3ccc(C(=O)N4CCCCCC4)cc3)nc3ccncc32)c1	1.99% (inactive)
COCCc1nn2c(=O)cc(COC(=O)c3ccc(C(C)(C)C)cc3)nc2s1	6.29% (inactive)
CCN(c1cccc(C)c1)S(=O)(=O)c1nnc(NC(=O)c2ccccc2Cl)s1	0.737% (inactive)
COc1ccccc1N1CCN(C(=O)c2cc3c(-c4ccccc4F)nn(C)c3s2)CC1	-3.23% (inactive)
CCOc1cccc(C(=O)N(Cc2ccc(F)cc2)Cc2ccco2)c1	-7.98% (inactive)
CCOc1ccc(CCNc2ncnc3onc(-c4ccc(Cl)cc4)c23)cc1OCC	-4.41% (inactive)
Cc1cc(OCCCSc2nc(-c3ccc(C(C)(C)C)cc3)nc3cc(=O)[nH]n23)ccc1Cl	-3.24% (inactive)
CCOc1ccc(Nc2c(S(=O)(=O)c3ccc(C)cc3)cnc3ccc(OC)cc23)cc1	-6.81% (inactive)
CCn1cc2nc(SCc3cccc(C(F)(F)F)c3)n(CCc3ccccc3)c(=O)c2n1	-6.4% (inactive)
CCCCOc1ccc(C(=O)Nc2ccc(S(=O)(=O)Nc3nc(C)cc(C)n3)cc2)cc1	5.37% (inactive)
O=C(O)c1c(-c2ccccc2)oc2ccc(OCc3c(F)cccc3Cl)cc12	-5.79% (inactive)
O=C1c2ccccc2C(=O)C1(c1ccccc1)N1CCN(c2cccc(C(F)(F)F)c2)CC1	4.62% (inactive)
